We go through 11 compounds from publication PMC5540273 (PLoS ONE, 2017).

Some test systems named below: CHEK2; CIT; CLK1; CLK2; CLK3; CLK4; CSF1R-autoinhibited; CSF1R; CSK; CSNK1A1L; CSNK1A1; CSNK1D; CSNK1E; CSNK1G1; CSNK1G2; CSNK1G3; CSNK2A1; CSNK2A2; DAPK1.
Holding throughout (details): concentration: 1 μM, replicates: in singlicate; n = 1
For a further assay, the system named is T1, CTK.
T1 construct: gene MATK
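Further: KINOMEscan kinase panel screen.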

On to `CCCc1ccc(S(=O)(=O)NC2CCN(c3ccnc(Nc4ccc(F)cc4)n3)C2)cc1` (stereo not drawn) [GSK1379715], for which the “%Inh” value in the assay on CHEK2 is recorded as 0%; in the assay with CIT, 0%; in the assay on CLK1, 12%; in the assay on CLK2 it was 0%; in the assay with CLK3 it was 10%; in the assay on CLK4, 0%. Further, the “%Inh” value with CSF1R-autoinhibited, with CSF1R, in the assay with CSK, in the assay with CSNK1A1L, with CSNK1A1 and with CSNK1D was 0% in each case. Besides, the “%Inh” value in the assay on CSNK1E turned out to be 25%; with CSNK1G1, 2%; in the assay on CSNK1G2, 0%; in the assay on CSNK1G3, 2%; in the assay on CSNK2A1, 0%; in the assay on CSNK2A2 it was 0%. In addition, the “%Inh” value in the assay with CTK and in the assay on DAPK1 was 0% each time.
As to `CN(C)CCN(C)C(=O)c1cc(-c2ccncc2)c(-c2ccc(Cl)c(O)c2)o1.Cl.Cl` [SB-710397], the “%Inh” value in the assay with CHEK2 came to 12%; in the assay on CIT, 21%; in the assay on CLK1 it was 18%; with CLK2, 0%; in the assay with CLK3 it was 9%; in the assay with CLK4, 25%. The “%Inh” value in the assay on CSF1R-autoinhibited stood at 0%; in the assay on CSF1R, 3%; with CSK, 0%; in the assay on CSNK1A1L it was 20%; with CSNK1A1 it was 62%; in the assay on CSNK1D, 90%. Moreover, the “%Inh” value in the assay on CSNK1E turned out to be 93.4%; in the assay on CSNK1G1, 0%; in the assay on CSNK1G2, 0%; in the assay on CSNK1G3 it was 14%; with CSNK2A1, 0%; with CSNK2A2, 4%. Moreover, the “%Inh” value was determined as 0% in the assay with CTK and 4% in the assay on DAPK1.
In the case of `Cl.O=C(Nc1cccc(-c2nn3ncccc3c2-c2ccnc(Nc3cccnc3)n2)c1)c1c(F)cccc1F` [GSK312879], the “%Inh” value with CHEK2 was found to be 0%; in the assay on CIT, 30%; in the assay with CLK1 it was 19%; with CLK2 it was 3%; with CLK3, 0%; in the assay on CLK4, 12%. For the same compound, the “%Inh” value stood at 0% with CSF1R-autoinhibited; 17% in the assay on CSF1R; 18% in the assay with CSK; 4% in the assay on CSNK1A1L; 0% in the assay with CSNK1A1; 15% in the assay with CSNK1D. Besides, the “%Inh” value is 24% in the assay with CSNK1E; 8% in the assay with CSNK1G1; 0% with CSNK1G2; 15% in the assay with CSNK1G3; 1% in the assay on CSNK2A1; 0% in the assay on CSNK2A2. The entries for the “%Inh” value with CTK and in the assay with DAPK1 were 25% and 2%, respectively.
As for `Nc1ncnc2[nH]c(-c3ccccc3)nc12` [AH5015], the “%Inh” value in the assay on CHEK2 came out at 0%; in the assay with CIT, 9%; in the assay on CLK1 it was 67%; in the assay with CLK2, 57%; in the assay on CLK3, 0%; in the assay with CLK4 it was 71%. The “%Inh” value with CSF1R-autoinhibited is reported as 7%; in the assay with CSF1R, 13%; with CSK, 0%; in the assay on CSNK1A1L, 1%; with CSNK1A1, 0%; in the assay on CSNK1D, 21%. The “%Inh” value came to 14% in the assay with CSNK1E; 11% in the assay with CSNK1G1; 0% with CSNK1G2; 9% in the assay with CSNK1G3; 29% in the assay with CSNK2A1; 100% in the assay on CSNK2A2. The “%Inh” value in the assay with CTK is given as 5%; in the assay on DAPK1, 4%.
With `Cc1cccc(-c2nc(Nc3ccc4[nH]ncc4c3)c3ccccc3n2)n1` [GW857175], the “%Inh” value in the assay with CHEK2 was determined as 0%; with CIT, 9%; with CLK1, 33%; in the assay on CLK2, 14%; in the assay with CLK3, 4%; in the assay with CLK4, 12%. The “%Inh” value in the assay on CSF1R-autoinhibited was 33%; in the assay on CSF1R it was 7%; with CSK it was 0%; in the assay with CSNK1A1L, 0%; in the assay on CSNK1A1 it was 0%; in the assay on CSNK1D it was 28%. Also, the “%Inh” value is recorded as 28% in the assay on CSNK1E; 15% in the assay on CSNK1G1; 0% in the assay with CSNK1G2; 18% with CSNK1G3; 94% with CSNK2A1; 18% in the assay with CTK. Moreover, the “%Inh” value in the assay with DAPK1 turned out to be 10%.
For the compound `Cc1cc(-c2ccc3c(c2)CC[C@@H](N[C@@H](C)c2ccccc2)C3)cnc1N.Cl` [GW412617], the “%Inh” value in the assay on CHEK2 came out at 6%; in the assay on CIT it was 24%; with CLK1 it was 13%; in the assay with CLK2, 0%; in the assay with CLK3, 0%; in the assay with CLK4 it was 10%. Moreover, the “%Inh” value came out at 0% in the assay on CSF1R-autoinhibited; 27% in the assay with CSF1R; 0% in the assay with CSK; 21% in the assay on CSNK1A1L; 6% in the assay on CSNK1A1; 35% in the assay on CSNK1D. In addition, the “%Inh” value in the assay on CSNK1E was determined as 12%; in the assay on CSNK1G1, 11%; in the assay on CSNK1G2 it was 0%; in the assay on CSNK1G3 it was 8%; with CSNK2A1 it was 2%; in the assay on CSNK2A2, 10%. Besides, the “%Inh” value in the assay with CTK came to 13%; with DAPK1, 10%.
In the case of `NC(=O)c1nnc2ccccc2c1N`, the “%Inh” value with CHEK2 came to 16%; in the assay with CIT, 7%; in the assay on CLK1, 51%; in the assay on CLK2, 17%; in the assay on CLK3, 1%; with CLK4, 1%. The “%Inh” value in the assay on CSF1R-autoinhibited is 0%; in the assay on CSF1R it was 14%; with CSK it was 0%; with CSNK1A1L, 38%; with CSNK1A1 it was 66%; in the assay with CSNK1D, 49%. Besides, the “%Inh” value stood at 37% in the assay on CSNK1E; 9% in the assay with CSNK1G1; 0% in the assay with CSNK1G2; 43% in the assay with CSNK1G3; 11% in the assay with CSNK2A1; 24% with CSNK2A2. Also, the “%Inh” value in the assay with CTK is reported as 0%; with DAPK1 it was 2%.
Turning to `COC(=O)c1c(-c2ccccc2)c2cc(C(=O)O)ccc2c(=O)n1Cc1ccccc1`, the “%Inh” value in the assay on CHEK2 was 13%; in the assay with CIT, 2%; in the assay on CLK1 it was 0%; in the assay on CLK2 it was 13%; with CLK3, 0%; in the assay with CLK4, 0%. Besides, the “%Inh” value was 0% in the assay on CSF1R-autoinhibited; 50% in the assay on CSF1R; 8% in the assay on CSK; 0% with CSNK1A1L; 0% in the assay on CSNK1A1; 7% in the assay on CSNK1D. The “%Inh” value with CSNK1E, in the assay with CSNK1G1, in the assay on CSNK1G2, in the assay with CSNK1G3, in the assay with CSNK2A1 and in the assay with CSNK2A2 was 0% in each case. Further, the “%Inh” value in the assay on CTK and in the assay with DAPK1 was 0% each time.
`Cl.c1ccc(-c2n[nH]cc2-c2ccnc(-c3ccc(CN4CCOCC4)cc3)c2)nc1` [GW776245]: the “%Inh” value is on record as 0% in the assay on CHEK2; 10% in the assay with CIT; 0% in the assay with CLK1; 10% in the assay on CLK2; 0% in the assay on CLK3; 0% with CLK4. Moreover, the “%Inh” value in the assay on CSF1R-autoinhibited came out at 0%; in the assay with CSF1R it was 0%; in the assay with CSK, 10%; in the assay with CSNK1A1L it was 1%; in the assay on CSNK1A1 it was 61%; with CSNK1D it was 58%. Besides, the “%Inh” value in the assay on CSNK1E is 37%; with CSNK1G1 it was 16%; in the assay with CSNK1G2, 36%; in the assay with CSNK1G3, 0%; in the assay on CSNK2A1, 0%; in the assay with CSNK2A2, 0%. Also, the results for the “%Inh” value with CTK and in the assay with DAPK1 were 0% and 13%, respectively.
With `CS(=O)(=O)c1ccc(-c2nc3n(c2-c2ccncc2)CCC3)cc1` [SKF-105942], the “%Inh” value in the assay on CHEK2 amounted to 0%; with CIT, 4%; with CLK1, 11%; in the assay on CLK2, 0%; in the assay with CLK3, 0%; in the assay with CLK4, 0%. Moreover, the “%Inh” value with CSF1R-autoinhibited is recorded as 0%; in the assay with CSF1R, 0%; with CSK, 100%; in the assay on CSNK1A1L it was 2%; in the assay on CSNK1A1 it was 0%; in the assay on CSNK1D, 6%. Besides, the “%Inh” value came out at 22% with CSNK1E; 4% in the assay on CSNK1G1; 0% in the assay on CSNK1G2; 2% in the assay on CSNK1G3; 0% in the assay with CSNK2A1; 9% in the assay with CSNK2A2. For the same compound, the “%Inh” value in the assay with CTK and in the assay on DAPK1 was 0% throughout.
Regarding `CC1=C(C(=O)Nc2cc3cn[nH]c3cc2F)C(c2ccc(C(F)(F)F)cc2)CC(=O)N1` (stereo not drawn) [GSK429286], the “%Inh” value in the assay on CHEK2 is on record as 0%; in the assay on CIT, 5%; in the assay with CLK1 it was 14%; with CLK2 it was 0%; in the assay with CLK3 it was 37%; with CLK4 it was 0%. Further, the “%Inh” value in the assay with CSF1R-autoinhibited came to 0%; in the assay with CSF1R, 7%; in the assay with CSK, 0%; in the assay with CSNK1A1L it was 7%; in the assay on CSNK1A1 it was 0%; in the assay with CSNK1D, 10%. Besides, the “%Inh” value in the assay with CSNK1E is reported as 25%; in the assay with CSNK1G1 it was 7%; in the assay on CSNK1G2, 0%; with CSNK1G3 it was 12%; with CSNK2A1, 18%; in the assay with CSNK2A2, 0%. The figures for the “%Inh” value in the assay on CTK and in the assay on DAPK1 were 0% and 9%, respectively.
